Screens as filed in PubChem.
DAX1 inh: blocks DAX1 repression of SF-1 activated StAR promoter; inhibition, % at 6.8 µM; HEK293T StAR-luciferase reporter, SF-1/DAX-1 repression relief; AID 652010; 1.1% of 370,000 active;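 active means inhibition above the mean over all tested compounds plus 3 SD, cut at about 3.6% in these data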;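 further: higher inhibition means more luminescence from relief of DAX-1 repression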
ssDAF12 agonist: S. stercoralis DAF-12 activation, primary screen. HEK293 ssDAF-12/GRIP1 lit1-tk-luc reporter, luminescence; % of 3 µM dafachronic acid response. 1% of 370,000 active. activation, % at 6.8 µM;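 active means activation above the mean over all tested compounds plus 3 SD, cut at about 0.9% in these data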
hgDAF-12 ag: activates the H. glycines DAF-12 receptor ligand-binding domain; 1.8% of 370,000 active; activation, % at 6.8 µM; HEK293 GAL4-hgDAF12 UAS-luciferase reporter, agonist luminescence; normalized to butyrate control; AID 687014;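 active means activation above a cutoff set at the mean of all screened compounds plus 3 SD, cut at about 10% in these data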
hcDAF-12 act: activates DAF-12 receptor from parasite H. contortus. HEK293 hcDAF-12 lit1-tk-luc reporter, luminescence; 0% DMSO, 100% Δ7-dafachronic acid. 1.4% of 370,000 active. activation, % at 6.8 µM;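 active means activation above the mean of all tested compounds plus 3 SD, cut at about 5.5% in these data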
SMARCA2 act: activators of SMARCA2 function; MG213 cells, MMTV-luciferase reporter, dexamethasone, overnight; activation, % at 9.1 µM; 1% of 370,000 active; AID 652017; in the data active means activation above about 7.8%
Each line names hits and unclear results; the compound was inactive in the other large screens; ! = a repeat was not active. Most compounds without a hit are left out; they make up all but 4.2% or so of the library.

Cc1cc2nc(-c3ccc(NC(=O)C(C)C)cc3)oc2cc1C	DAX1 inh 3.7, ssDAF12 agonist 1.0, hgDAF-12 ag 11.0
O=[N+]([O-])c1ccc(CSc2nc3ccccc3o2)cc1	DAX1 inh 3.6, hgDAF-12 ag 12
CSC1=NC(=O)/C(=C/c2ccc(SC)cc2)S1	hgDAF-12 ag 12.8
COc1cccc(-c2nnc(SCC(=O)Nc3ccc(OCc4ccccc4)cc3)n2Cc2ccco2)c1	none
COc1cccc(CNS(=O)(=O)c2cc3c(cc2Br)CC(C)N3C(C)=O)c1 (stereo not drawn)	none
COC(=O)[C@]12C[C@H](CC(=O)NCc3cccc(C(F)(F)F)c3)C(=O)N(Cc3ccc(Cl)cc3Cl)C1=C[C@H](C(C)C)O[C@@H]2C1CC1	none
COc1ccc(C(=O)OCC(=O)c2cc(OC)ccc2OC)c(OC)c1	none
CCS(=O)(=O)N1Cc2ccccc2CC1C(=O)Nc1ccc(OC)cc1 (stereo not drawn)	none
COc1ccc(-c2c(C#Cc3ccc(N(C)C)cc3)c3ccccc3n2C)cc1	hcDAF-12 act 5.8
O=C(O)CCNC(=O)OCC1c2ccccc2-c2ccccc21	none
COc1cccc(NC(=S)N2CCN(c3ccc([N+](=O)[O-])cc3)CC2)c1	ssDAF12 agonist 1.1
CCOc1cc(C(=O)Nc2ccc(S(=O)(=O)Nc3nnc(CC)s3)cc2)cc(OCC)c1OCC	none
NC(=O)c1ccc(NC(=S)NCc2ccco2)cc1	none
Cc1ccc(/C(O)=C2\C(=O)C(=O)N(C)C2c2ccccc2[N+](=O)[O-])cc1 (stereo not drawn)	none
O=C(Nc1ccc2c(c1)OCO2)c1cc(C2CCCCN2S(=O)(=O)Cc2ccccc2)on1 (stereo not drawn)	DAX1 inh 4.4, hgDAF-12 ag 11
COc1ccc(-c2nc3ccccc3c(=O)n2Cc2ccccc2)cc1COc1ccc(NC(C)=O)cc1	none (no result: DAX1 inh, SMARCA2 act)
O=C(CN(C1CC1)S(=O)(=O)c1ccc(S(=O)(=O)N2CCCCCC2)cc1)Nc1ccccc1	none
COc1ccccc1CCc1nnc(CCC(=O)N(C)Cc2cccc3cnccc23)o1	hgDAF-12 ag 11
Cc1cc(C(=O)COC(=O)c2ccco2)c(C)n1Cc1ccco1	none
O=C(NC(=S)Nc1ncc(Br)cc1Br)c1cncc(Br)c1	none
CN1CCN(C(=O)c2ccc(Cn3cc(Cl)cn3)o2)CC1	SMARCA2 act 7.9
CC(C)(C)C(=O)Nc1ccc(-c2cn3ccsc3n2)cc1	hcDAF-12 act 5.9
COc1cccc(N(C)C(=O)[C@@H](C2CC2)[C@@H](O)c2ccc(C(C)=O)cc2)c1	none
Cc1cccc(Cn2cc(COC(=O)NCCc3c[nH]c4ccccc34)nn2)c1	none
O=C(Nc1ccccc1)Nc1ccccc1	hgDAF-12 ag 12.5
CCc1c(-c2ccc(Cl)cc2)ncn1CCc1ccccc1OC	none
CCOc1nc(SCCOc2ccc(C)cc2)nc(N(C)C)n1	none
COc1ncc(-c2cc(C(C)=O)c3n(c2=O)CCC3)c(OC)n1	none
COc1ccc(C(=O)c2c(O)cc(-c3ccc(OC)cc3)oc2=O)cc1	none
O=C(CSc1nc2ccc(Cl)cc2[nH]1)Nc1ccc2[nH]c(=O)[nH]c2c1	ssDAF12 agonist 1.0
CCOc1ccc(C(=O)NCC(=O)Nc2cc(C)ccn2)cc1OCC	none
Cn1c(=O)oc2cc(S(=O)(=O)N3CCN(c4ccccc4)CC3)ccc21	ssDAF12 agonist 2.6
Cc1ccc(S(=O)(=O)N2C[C@H]3[C@H]4C(=O)N(c5ccccc5)C(=O)[C@H]4CC(=O)[C@H]3[C@@H]2c2cccc3ccccc23)cc1	DAX1 inh 4.3
CCOC(=O)c1[nH]c2ccccc2c1NC(C)=O	none
O=C(c1ccc2oc(CCCc3ccccc3)nc2c1)N1CCCCC1CO (stereo not drawn)	DAX1 inh 3.8
CCc1cc2c(=O)c(-c3cnn(-c4ccccc4)c3)c(C)oc2cc1OCC(=O)Nc1ccc(F)c(F)c1	ssDAF12 agonist 1.9
Cc1ccn2c(NC(=O)c3cccs3)c(-c3ccccc3)nc2c1	none
COc1cc(CNc2ccc(N3CCN(C(C)=O)CC3)cc2)ccc1OCc1ccc(F)cc1	hgDAF-12 ag 11
Cn1ccs/c1=N\C(=O)Nc1ccccc1	hgDAF-12 ag 12.5
COc1ccc(NC(=O)NC2CCCCCCC2)cc1OC	DAX1 inh 4.4
COC(=O)[C@]12C[C@H](CC(=O)NCc3cccc4ccccc34)C(=O)N(Cc3cccc4ccccc34)C1=C[C@H](C(C)C)O[C@@H]2C1CC1	none
CC(C)c1ccc(C(=O)Nc2cccnc2)cc1	hgDAF-12 ag 10.5
CSc1nc(O)c(C(c2cccc([N+](=O)[O-])c2)c2c(O)nc(SC)[nH]c2=O)c(=O)[nH]1	hcDAF-12 act 6.0
O=C1NC(Cc2ccccc2)c2nc3ccccc3c(=O)n2-c2cc3ccccc3cc21 (stereo not drawn)	none
Cc1c(NC(=O)C(C)OC(=O)c2cc(-c3cccc4ccccc34)nc3ccccc23)c(=O)n(-c2ccccc2)n1C (stereo not drawn)	hgDAF-12 ag 11
CCC[C@H]1[C@H](N)CC[C@@]23CCCN2C(=O)CCC[C@@H]13	none (no result: DAX1 inh, SMARCA2 act)
NC(=O)c1ccccc1NC(=O)Nc1cccc(Cl)c1	none
COC(=O)N1C[C@H](OCc2cn(-c3ccc(OC)cc3)nn2)[C@H]2C[C@@H]1c1ccccc1O2	none
COc1ccc(CCNC(C)=O)cc1	none
COc1ccccc1OCC(=O)Nc1ccc2c(c1)OCCO2	none
O=c1oc2ccccc2cc1-c1nnc(NCc2ccco2)s1	DAX1 inh 3.9, hgDAF-12 ag 11.8
Cc1ccc(-n2c(SCc3ccc(Cl)c(Cl)c3)nnc2-c2ccc(C(C)(C)C)cc2)cc1	none
COc1ccccc1CNC(=O)c1cc(-c2ccncc2)nc2c(Cl)cccc12	hcDAF-12 act 6.0
Cc1cccc(-c2nnc(SCC(=O)Nc3ccc(OCc4ccccc4)cc3)n2Cc2ccco2)c1	none
O=C(O)c1ccccc1C(=O)c1ccc(N2CCOCC2)c([N+](=O)[O-])c1	ssDAF12 agonist 1.1
CCOc1ccc(OCc2cccc(C(=O)N3CCCC3)c2)cc1	DAX1 inh 4.2
CCN(CC)CCCn1c2c(c(SCC(=O)Nc3cc(C)cc(C)c3)nc1=O)CCC2	DAX1 inh 4.4
CCN(CC)c1ccc(C(=O)OCC(=O)Nc2ncccn2)cc1	none
Cc1ccc(-c2cc3c(nn2)-c2ccccc2C3=O)cc1	hcDAF-12 act 6.3
COc1cccc(OC(C)CCN2CCC(C(O)(c3ccccc3)c3ccccc3)CC2)c1 (stereo not drawn)	ssDAF12 agonist 0.9
CCC(Cc1ccccc1)NC(=O)Cn1ncc2ccsc2c1=O (stereo not drawn)	ssDAF12 agonist 1.0, hgDAF-12 ag 11, hcDAF-12 act 5.9
Cn1c(C(=O)NCCCN2CCN(c3ccccc3F)CC2)cc2c(=O)[nH]c3ccccc3c21	none
CC(C)C[C@@H]1COc2cccc(NC3CC3)c2S(=O)(=O)N1	none
COC(=O)[C@]12C[C@H](CC(=O)N3CCCCC3)C(=O)N(Cc3ccc(Cl)cc3Cl)C1=C[C@H](C1CCCC1)O[C@@H]2C	none
COc1cc(C(=O)Nc2c(C(=O)O)[nH]c3ccc(C)cc23)cc(OC)c1OC	hcDAF-12 act 6.1
NNC(=O)c1ccc(COc2ccc3c(c2)CCC3)o1	hgDAF-12 ag 11.2
Cc1ccc(CNC(=O)Nc2ccccc2)c(C)c1	hgDAF-12 ag 12.7
COCc1cc(C)nc(SCC(=O)Nc2cccc(C)c2C)c1C#N	none
O=C(Nc1cccc(C(F)(F)F)c1)Nc1nnc([C@@H]2C[C@H](O)[C@@H](CO)O2)s1	hgDAF-12 ag 10
